Records with an inconclusive call do not appear. Activity calls are given as the source filed them. The calls were made as follows, unless noted: active = hit-call score of the fitted dose curve at least 0.9, where 1 is the maximum; inactive = score below 0.9.
Tests used:
PGR (gene 5241) [1] = biological target: PGR (gene 5241) (UniProt P06401); assay: TOX21_PR_BLA_Followup_Agonist_ratio: Tox21 HEK293 Progesterone Receptor (PR) Agonism Beta-lactamase Follow-Up Assay, Ratio (AID 2283933; active = hit-call score of the fitted dose curve at least 0.9, where 1 is the maximum)
In short: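 Cells were seeded and held 6 hr before compound addition, exposed for 16 hr at 37C, then given FRET substrate for 2 hr at room temperature. Agonism was scored from the blue/green substrate cleavage ratio against DMSO controls.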

PGR (gene 5241) [2] = biological target: PGR (gene 5241) (UniProt P06401); assay: TOX21_PR_BLA_Followup_Antagonist_ratio: Tox21 HEK293 Progesterone Receptor (PR) Antagonism Beta-lactamase Follow-Up Assay, Ratio (AID 2283934; active = hit-call score of the fitted dose curve at least 0.9, where 1 is the maximum;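 also: PR-UAS-bla HEK293T cells stimulated with 1 nM R5020 agonist for 16 hr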)
In short: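 Cells are plated, rested 6 hr, then dosed with test compound in DMSO and challenged with 1 nM promegestone. After 16 hr incubation, substrate loading for 2 h at room temperature precedes fluorescence reading; viability is measured in the same wells.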

[3] = TOX21_PR_BLA_Followup_Agonist_viability: Viability Assessment in the Tox21 HEK293 Progesterone Receptor (PR) Agonism Beta-lactamase Follow-Up Assay (AID 2283935; active = hit-call score of the fitted dose curve at least 0.9, where 1 is the maximum;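 also: signal loss means lower viability so actives are cytotoxic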)
In short: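 Cells were plated in medium with 2% charcoal-stripped FBS and rested 6 hr. Compounds in DMSO were then added for 16 hr at 37C, followed by the FRET substrate step and CellTiter-Glo luminescence after 30 min.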

[4] = TOX21_PR_BLA_Followup_Antagonist_viability: Viability Assessment in the Tox21 HEK293 Progesterone Receptor (PR) Antagonism Beta-lactamase Follow-Up Assay (AID 2283936; active = hit-call score of the fitted dose curve at least 0.9, where 1 is the maximum;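 also: cells exposed to compound with R5020 agonist for 16 h; hits lower the luminescence signal meaning cytotoxicity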)
In short: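 PR-UAS-bla HEK293T cells in medium with 2% charcoal-stripped FBS were treated with compounds plus R5020 for 16 hr at 37C. After the beta-lactamase read, CellTiter-Glo was added to the same wells and luminescence read after 30 min at room temperature.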

PGR (gene 5241) [5] = biological target: PGR (gene 5241) (UniProt P06401); assay: TOX21_PR_LUC_Followup_Agonist: Tox21 HEK293 Progesterone Receptor (PR) Agonism Luciferase Follow-Up Assay (AID 2283937)
In short: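 Seed HEK293-PR-A-luc cells, wait 5 h, add compounds in DMSO, incubate 16 h at 37C, add ONE-Glo, read luminescence after 30 min. Activity is increase over DMSO controls; run with a viability counter-screen.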

PGR (gene 5241) [6] = biological target: PGR (gene 5241) (UniProt P06401); assay: TOX21_PR_LUC_Followup_Antagonist: Tox21 HEK293 Progesterone Receptor (PR) Antagonism Luciferase Follow-Up Assay (AID 2283938; active = hit-call score of the fitted dose curve at least 0.9, where 1 is the maximum;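 also: curve fitted upward as signal gain over DMSO baseline despite antagonist label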)
In short: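 HEK293-PR-A-luc cells, 3,000/well, preincubated 5 h at 37C before compound addition in DMSO; 16 h compound exposure at 37C. ONE-Glo luciferase luminescence read after 30 min at room temperature, fitted relative to DMSO baseline.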

[7] = TOX21_PR_LUC_Followup_Antagonist_viability: Viability Assessment in the Tox21 HEK293 Progesterone Receptor (PR) Antagonism Luciferase Follow-Up Assay (AID 2283940; active = hit-call score of the fitted dose curve at least 0.9, where 1 is the maximum)
In short: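 HEK293-PR-A-luc, 3,000 cells/well; 5 h at 37C/0% CO2; compound pin transfer; 16 h incubation; CellTiter-Glo ATP luminescence, signal loss = cytotoxicity.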

[8] = TOX21_PR_LUC_Followup_Agonist_viability: Viability Assessment in the Tox21 HEK293 Progesterone Receptor (PR) Agonism Luciferase Follow-Up Assay (AID 2283941; active = hit-call score of the fitted dose curve at least 0.9, where 1 is the maximum;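 also: loss of signal means cytotoxicity so actives lower viability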)
In short: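 Multiplexed viability endpoint of the PR agonist luciferase follow-up: HEK293-PR-A-luc cells treated 16 h at 37C, with viability scored as decrease in CellTiter-Glo ATP signal.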

[9] = biological target: Thyroid hormone receptor alpha (Rattus norvegicus) + Thyroid hormone receptor beta (Rattus norvegicus) (UniProt P18113+P63059); assay: TOX21_TR_LUC_GH3_Antagonist_Followup: Tox21 GH3 Thyroid Hormone Receptor Antagonism Luciferase Follow-Up Assay (AID 2283942; active = hit-call score of the fitted dose curve at least 0.9, where 1 is the maximum)
In short: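 In a GH3 luciferase reporter line, test chemicals spanning 92 uM to 5nM final are co-incubated 24 h with 1.0 nM T3. Activity is expressed as relative luminescence units and analysed relative to DMSO.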

THRA (gene 7067) = THRA (gene 7067) (UniProt P10827); assay: TOX21_TRA_COA_Antagonist_Followup_ratio: Tox21 Thyroid Hormone Receptor alpha Antagonism through Coactivator Recruitment Follow-Up Assay, Ratio (AID 2283953; active = hit-call score of the fitted dose curve at least 0.9, where 1 is the maximum)
In short: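 GST-TRα LBD 2.5 nM, BSA 0.10%, + cpd; then FITC-SRC-2 peptide 200 nM + Tb-anti-GST Ab 2 nM. TR-FRET ratio 520/495 nm. Norm: DMSO = 0%, T3 = 100%.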

THRB (gene 7068) [10] = biological target: THRB (gene 7068) (UniProt P10828); assay: TOX21_TRB_BLA_Antagonist_Followup_ratio: Tox21 Thyroid Hormone Receptor beta Antagonism Beta-lactamase (BLA) Follow-Up Assay, Ratio (AID 2283958; active = hit-call score of the fitted dose curve at least 0.9, where 1 is the maximum)
In short: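 Cells were plated and allowed to attach for 5 h, then dosed with compounds in DMSO at 11 concentrations for 18 h at 37C. Beta-lactamase reporter activity was measured via CCF4-AM FRET as the 460:530 nm ratio.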

[11] = TOX21_TRB_BLA_Antagonist_Followup_viability: Viability Assessment in the Tox21 Thyroid Hormone Receptor beta Antagonism Beta-lactamase (BLA) Follow-Up Assay (AID 2283961; active = hit-call score of the fitted dose curve at least 0.9, where 1 is the maximum)
In short: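 HEK293T cells with GAL4-human TRβ LBD and UAS-bla reporter, 3,000 cells/well in 2% charcoal-stripped FBS medium; 11-point concentrations in triplicate, 18 h at 37C. Viability from ATP by CellTiter-Glo luminescence, 30 min RT, same plates.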

THRB (gene 7068) [12] = biological target: THRB (gene 7068) (UniProt P10828); assay: TOX21_TRB_COA_Antagonist_Followup_ratio: Tox21 Thyroid Hormone Receptor beta Antagonism through Coactivator Recruitment Follow-Up Assay, Ratio (AID 2283967; active = hit-call score of the fitted dose curve at least 0.9, where 1 is the maximum)
In short: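 Coactivator (SRC-2) recruitment to purified GST-TRβ ligand-binding domain is monitored by terbium-to-fluorescein energy transfer, emission ratio 520:495 nm. DMSO wells define 0% and T3 wells 100% activity.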

[13] = TOX21_TR_RXR_BLA_Antagonist_Followup_viability: Viability Assessment in the Tox21 Thyroid Hormone Receptor beta Retinoid X Receptor alpha (RXRa) Antagonism Beta-lactamase (BLA) Follow-Up Assay (AID 2283979; active = hit-call score of the fitted dose curve at least 0.9, where 1 is the maximum)
In short: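 RXRa-UAS-bla HEK293T cells seeded 2,500/well in phenol red-free DMEM with 2% charcoal-stripped FBS, attached 5 h, then exposed to compounds at 11 concentrations in triplicate for 16 h at 37C/5% CO2. Viability read by CellTiter-Glo ATP luminescence; bidirectional fit versus DMSO.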

[14] = CCTE_Harrill_HTTr_Viability_MCF7: CCTE's 6-hour Cell Viability Assessment for the High-Throughput Transcriptomics (HTTr) Platform, in MCF-7 cells cultured in DMEM + 10% fetal bovine serum, Harrill Lab (AID 2284010)
In short: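 Read-out is propidium iodide gain of signal by high-content imaging, reflecting membrane integrity loss. Measurements are taken 6 h after dosing, eight concentrations per chemical, with DMSO serving as baseline for bidirectional curve fitting.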

[15] = CCTE_Harrill_HTTr_Apoptosis_MCF7: CCTE's 6-hour Apoptosis Assessment for the High-Throughput Transcriptomics (HTTr) Platform, in MCF-7 cells cultured in DMEM + 10% fetal bovine serum, Harrill Lab (AID 2284011)
In short: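 MCF-7 cells in DMEM + 10% FBS exposed 6 h to chemicals over an eight-point dilution series. Caspase-3/7 activation imaged by high-content CellEvent Green staining; fitted bidirectionally versus DMSO.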

[16] = CCTE_Harrill_HTTr_CellCount_MCF7: CCTE's Cell Proliferation Assessment for the High-Throughput Transcriptomics (HTTr) Platform, Harrill Lab (AID 2284012; active = hit-call score of the fitted dose curve at least 0.9, where 1 is the maximum;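 also: cells exposed to compound for six hours; intended direction is loss of nuclei count meaning fewer cells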)
In short: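 Cell count served as viability reporter: loss of Hoechst-stained nuclei, counted by high content imaging, marks decreased growth or survival. Exposure was 6 h in MCF-7 cells across eight concentrations, with DMSO as baseline.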

Measured: AC50

Chain of PGR (gene 5241) (P06401 whole entry, looked up): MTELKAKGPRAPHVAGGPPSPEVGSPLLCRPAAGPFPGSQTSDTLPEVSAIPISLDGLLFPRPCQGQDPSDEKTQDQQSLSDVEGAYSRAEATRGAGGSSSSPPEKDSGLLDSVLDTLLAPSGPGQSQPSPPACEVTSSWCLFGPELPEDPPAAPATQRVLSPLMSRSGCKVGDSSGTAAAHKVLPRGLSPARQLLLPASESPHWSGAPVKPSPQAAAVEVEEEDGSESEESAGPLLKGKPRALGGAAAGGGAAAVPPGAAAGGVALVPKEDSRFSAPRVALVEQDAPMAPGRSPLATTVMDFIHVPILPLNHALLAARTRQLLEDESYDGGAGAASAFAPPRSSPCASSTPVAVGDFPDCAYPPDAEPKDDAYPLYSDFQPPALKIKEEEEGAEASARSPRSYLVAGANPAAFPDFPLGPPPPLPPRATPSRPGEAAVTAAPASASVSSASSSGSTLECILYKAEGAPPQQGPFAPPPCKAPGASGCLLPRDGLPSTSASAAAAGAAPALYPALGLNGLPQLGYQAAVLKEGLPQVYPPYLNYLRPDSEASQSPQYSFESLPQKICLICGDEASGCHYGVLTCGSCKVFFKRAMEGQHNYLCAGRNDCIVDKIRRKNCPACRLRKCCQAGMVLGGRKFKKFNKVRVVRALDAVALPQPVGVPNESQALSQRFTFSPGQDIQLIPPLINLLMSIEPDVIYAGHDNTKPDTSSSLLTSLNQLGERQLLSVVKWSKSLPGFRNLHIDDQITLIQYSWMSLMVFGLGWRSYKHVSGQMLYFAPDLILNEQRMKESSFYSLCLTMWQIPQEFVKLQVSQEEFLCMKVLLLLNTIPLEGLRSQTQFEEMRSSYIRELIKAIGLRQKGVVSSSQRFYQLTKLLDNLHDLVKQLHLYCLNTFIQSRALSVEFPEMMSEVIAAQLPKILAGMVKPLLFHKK
Chain of THRB (gene 7068) (P10828 whole entry, looked up, the tested form may be a part): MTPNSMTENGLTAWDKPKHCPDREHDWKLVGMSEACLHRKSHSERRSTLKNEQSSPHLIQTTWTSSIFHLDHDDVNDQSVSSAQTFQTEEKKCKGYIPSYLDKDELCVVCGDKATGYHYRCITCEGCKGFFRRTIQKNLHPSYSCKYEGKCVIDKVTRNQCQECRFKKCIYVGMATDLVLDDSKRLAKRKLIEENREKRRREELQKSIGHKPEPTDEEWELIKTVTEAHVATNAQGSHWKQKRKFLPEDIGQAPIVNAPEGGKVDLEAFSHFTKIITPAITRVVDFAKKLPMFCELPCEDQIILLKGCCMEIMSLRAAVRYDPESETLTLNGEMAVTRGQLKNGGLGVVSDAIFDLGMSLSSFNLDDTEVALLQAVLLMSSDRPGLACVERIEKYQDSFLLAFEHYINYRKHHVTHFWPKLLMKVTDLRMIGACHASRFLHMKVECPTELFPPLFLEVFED
Chain of THRA (gene 7067) (P10827 whole entry, looked up, the tested form may be a part): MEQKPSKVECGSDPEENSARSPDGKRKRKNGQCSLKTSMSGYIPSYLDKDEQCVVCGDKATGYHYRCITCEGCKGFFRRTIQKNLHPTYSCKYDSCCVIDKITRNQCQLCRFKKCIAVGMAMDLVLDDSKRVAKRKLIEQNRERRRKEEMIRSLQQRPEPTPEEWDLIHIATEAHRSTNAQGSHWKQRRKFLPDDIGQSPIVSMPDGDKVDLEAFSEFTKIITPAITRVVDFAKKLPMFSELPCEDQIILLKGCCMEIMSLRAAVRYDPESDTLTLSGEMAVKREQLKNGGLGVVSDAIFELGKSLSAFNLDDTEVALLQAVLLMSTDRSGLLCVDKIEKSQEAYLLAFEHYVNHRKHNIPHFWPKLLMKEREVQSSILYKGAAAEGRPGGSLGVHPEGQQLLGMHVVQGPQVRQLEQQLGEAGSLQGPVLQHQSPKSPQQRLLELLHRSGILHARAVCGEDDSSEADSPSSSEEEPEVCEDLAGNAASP

COC(=O)C1=C(C)NC(C)=C(C(=O)OC(C)C)C1c1cccc2nonc12 (centres undefined)
inactive: PGR (gene 5241) [1] | [3] | [4] | PGR (gene 5241) [5] | [7] | [8]
active: PGR (gene 5241) [2] 19.4 µM | PGR (gene 5241) [6] 18.1 µM

C[C@@H]1C[C@H]2[C@@H]3CCC4=CC(=O)C=C[C@]4(C)[C@@]3(F)[C@@H](O)C[C@]2(C)[C@@]1(O)C(=O)COC(=O)c1ccncc1
inactive: PGR (gene 5241) [2] | [3] | [4] | [7] | [8]
active: PGR (gene 5241) [1] 26.1 µM | PGR (gene 5241) [5] 510 nM

CC(=O)OCC(=O)[C@@]1(O)CC[C@H]2[C@@H]3CCC4=CC(=O)CC[C@]4(C)[C@H]3C(=O)C[C@@]21C
inactive: PGR (gene 5241) [1] | PGR (gene 5241) [2] | [3] | [4] | PGR (gene 5241) [5] | PGR (gene 5241) [6] | [7] | [8]

C/C=C1\C(=O)C[C@H]2[C@@H]3CCC4=CC(=O)CC[C@]4(C)[C@H]3CC[C@]12C
inactive: [3] | PGR (gene 5241) [6] | [7] | [8]

COc1cc(NCc2ccc3nc(N)nc(N)c3c2C)cc(OC)c1OC
active: [11] 1.46 µM | [13] 1.77 µM
inactive: [9] | THRA (gene 7067) | THRB (gene 7068) [10] | THRB (gene 7068) [12]

C[C@@H]1C[C@H]2[C@@H]3C[C@H](F)C4=CC(=O)C=C[C@]4(C)[C@@]3(F)[C@@H](O)C[C@]2(C)[C@@]1(O)C(=O)CO
inactive: PGR (gene 5241) [2] | [3] | [4] | [7] | [8]

CC1=CC(=O)C(C(C)C)CC1 (centres undefined)
inactive: [14] | [15] | [16]

Nc1c(S(=O)(=O)O)cc(Nc2ccccc2)c2c1C(=O)c1ccccc1C2=O
inactive: [14] | [15] | [16]

CC(=CC(C)(C)C)CC(C)(C)C
inactive: [14] | [15] | [16]

O=CO
inactive: [14] | [15]

CCOC(=O)c1ccccc1C(=O)O
inactive: [14] | [15]

CCC(=O)O[C@H]1[C@H](O[C@@H]2[C@@H](C)[C@H](O[C@H]3C[C@@](C)(OC)[C@@H](O)[C@H](C)O3)[C@@H](C)C(=O)O[C@H](CC)[C@@](C)(O)[C@H](O)[C@@H](C)C(=O)[C@H](C)C[C@@]2(C)O)O[C@H](C)C[C@@H]1N(C)C
inactive: [14] | [15] | [16]

O=C(O)c1ccccc1C(=O)OC1CCCCC1
inactive: [14] | [15] | [16]

CCCCCCCCCCCC[N+](C)(C)[O-]
inactive: [14] | [15]

CCCCc1nc(Cl)c(CO)n1Cc1ccc(-c2ccccc2-c2nnn[nH]2)cc1
inactive: [14] | [15] | [16]

O=c1cc(-c2ccccc2)oc2c1ccc1ccccc12
inactive: [14] | [15] | [16]

OCCC1CCCCN1 (centres undefined)
inactive: [14] | [15]

CCCCCC1=C(C)CCC1=O
inactive: [14] | [15] | [16]

CCOC(=O)C(C)CC (centres undefined)
inactive: [14] | [15]

CCCCOC(=O)/C=C/C(=O)OCCCC
inactive: [14] | [15]

OCCS
inactive: [14] | [15] | [16]

Clc1ccc(-c2nc3sccn3c2/C=N/OCc2ccc(Cl)c(Cl)c2)cc1
inactive: [14] | [15]

CN1[C@@H]2CC[C@H]1CC(OC(=O)C(CO)c1ccccc1)C2 (some centres undefined)
inactive: [14] | [15] | [16]

COc1c2occc2c(OC)c2c(=O)cc(C)oc12
inactive: [14] | [15] | [16]

CC(=O)C(=NNc1ccc(-c2ccc(NN=C(C(C)=O)C(=O)Nc3ccc(C)cc3C)c(Cl)c2)cc1Cl)C(=O)Nc1ccc(C)cc1C
inactive: [14] | [15] | [16]

O=c1ccc2ccc(O)cc2o1
inactive: [14] | [15] | [16]

NCCNCCNCCNCCN
inactive: [14] | [15] | [16]

CC1CN(c2cc3c(cc2F)c(=O)c(C(=O)O)cn3-c2ccc(F)cc2F)CCN1 (centres undefined)
inactive: [14] | [15] | [16]

CC(CC(C)(C)C)CC(C)(C)C
inactive: [14] | [15] | [16]

CCOC(=O)[C@@H](C)Oc1ccc(Oc2cnc3cc(Cl)ccc3n2)cc1
inactive: [14] | [15]

CCOCCOC(=O)C=Cc1ccc(OC)cc1
inactive: [14] | [15] | [16]

CCCCN1C(=O)c2ccccc2C1=O
inactive: [14] | [15]

C/C(=C\c1ccc(C(=O)O)cc1)c1ccc2c(c1)C(C)(C)CCC2(C)C
inactive: [14] | [15] | [16]

CCCCCCCCOC(=O)c1ccccc1C(=O)O
inactive: [14] | [15] | [16]

Cc1ccc2[nH]c3cc4c(=O)c5cc(C)ccc5[nH]c4cc3c(=O)c2c1
inactive: [14] | [15] | [16]

CO[Si](OC)OC
inactive: [14] | [15] | [16]

C=C1CCC2CC1C2(C)C (centres undefined)
inactive: [14] | [15] | [16]

Cc1ncc(C[n+]2csc(CCO)c2C)c(N)n1
inactive: [14] | [15] | [16]

CCOc1ccc2ccccc2c1
inactive: [14] | [15] | [16]

CCCCCCCCCCCCCCCC=O
inactive: [14] | [15] | [16]

Cc1cc(N=Nc2c(O)ccc3ccccc23)c(S(=O)(=O)O)cc1Cl
inactive: [14] | [15] | [16]

Reference: PubChem BioAssay (EPA / NIEHS)
